Screening data as filed in PubChem BioAssay.
SMN2 splice enh: qHTS Assay for Enhancers of SMN2 Splice Variant Expression; Potency, µM (titrated, usually from 46.1 µM), for inactives: top-dose activity change, positive = activation, hits mostly activators; 2.8% of 210,000 active; HEK293 SMN2-luciferase splicing reporter, luminescence, 30-36 h; also: % of control where 0% means no effect; nearly all actives have a fitted effect of over 55% in size
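HEK293 cells carry an SMN2 minigene-luciferase reporter in which exon 7 inclusion puts luciferase in frame. Cells were seeded at 2000 cells/well, attached for 10-12 hours, then exposed to compounds for 30-36 hours at 37C before ONE-Glo luminescence.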
FLuc modulator: qHTS profiling assay for firefly luciferase inhibitor/activator using purifed enzyme and Km concentrations of substrates (counterscreen for miR-21 project) | purified FLuc, Km substrates, luminescence inhibition | 6.9% of 360,000 active | Luciferin 4-monooxygenase (Photinus pyralis), P08659 | Potency, µM (titrated, usually from 57.5 µM), inactives show at the top dose activity change, negative = inhibition, hits mostly inhibitors;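 also: plate controls were vehicle for no effect and reference inhibitor for full effect; nearly all actives have a fitted effect of over 55% in size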
Target sequence (P08659 whole entry, looked up): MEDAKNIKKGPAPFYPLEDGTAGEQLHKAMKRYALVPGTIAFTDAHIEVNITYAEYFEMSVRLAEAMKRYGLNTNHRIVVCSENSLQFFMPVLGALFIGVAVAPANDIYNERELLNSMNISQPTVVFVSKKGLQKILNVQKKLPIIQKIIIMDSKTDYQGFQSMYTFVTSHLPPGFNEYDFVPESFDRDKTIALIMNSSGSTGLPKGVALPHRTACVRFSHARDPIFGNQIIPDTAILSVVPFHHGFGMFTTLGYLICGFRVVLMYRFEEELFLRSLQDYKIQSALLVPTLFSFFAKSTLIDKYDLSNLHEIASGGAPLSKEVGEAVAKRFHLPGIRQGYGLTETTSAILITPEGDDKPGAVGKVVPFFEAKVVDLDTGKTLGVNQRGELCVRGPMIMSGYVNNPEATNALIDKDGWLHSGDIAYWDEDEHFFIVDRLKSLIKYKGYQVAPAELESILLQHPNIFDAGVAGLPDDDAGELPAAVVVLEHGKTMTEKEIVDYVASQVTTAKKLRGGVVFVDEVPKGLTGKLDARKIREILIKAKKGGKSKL
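Biochemical qHTS of compounds, final roughly 60 µM downward over six points, against 10 nM purified firefly luciferase using Km concentrations of substrates (10 uM D-luciferin, 10 uM ATP) in Tris acetate pH 7.5 buffer; luminescence output.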
NPC1 promoter act: qHTS Assay for NPC1 Promoter Activators; Huh7 NPC1 promoter luciferase reporter, 24 h; Potency, µM (highest dose often 9.22 µM), for the others: at the top dose activation, usual class: activators; 2.4% of 320,000 active; AID 485313, 2010; also: % of control where 0% means no effect; nearly all actives have a fitted effect of over 60% in size
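Luminescence read-out of NPC1 promoter-driven luciferase in stably transfected Huh7 cells; compounds delivered in DMSO and left 24 h at 37C, 5% CO2, qHTS titration format.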
ELG1 genotox: qHTS screen for small molecules that induce genotoxicity in human embryonic kidney (HEK293T) cells expressing luciferase-tagged ELG1; HEK293T ELG1-luciferase reporter, luminescence, 16 h; Potency, µM (doses to about 46 µM), inactives show at the highest dose activity change, positive = activation, most hits filed as activators; 1.3% of 330,000 active; AID 504466, 2011; also: % of control where 0% means no effect; nearly all actives have a fitted effect of over 60% in size
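DMSO vehicle served as control against compound-treated ELG1-luciferase HEK293T cells; exposure lasted 16 hr at 37 °C and 5% CO2, followed by ONE-Glo luminescence detection after 30 min.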
ELG1 repair inh: qHTS screen for small molecules that inhibit ELG1-dependent DNA repair in human embryonic kidney (HEK293T) cells expressing luciferase-tagged ELG1. HEK293T ELG1-luciferase reporter, luminescence, 16 h; DNA damage induced by 5-fluorouridine. Potency, µM (doses to about 46.1 µM), for the others: at the highest dose activity change, negative = inhibition, actives largely listed as inhibitors. 2.3% of 330,000 active; also: % is scaled to controls: 0 for no effect and ±100 for the full control effect; nearly all actives have a fitted effect of over 55% in size
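DMSO vehicle served as the neutral condition. Each well held 2,000 cells given 5-fluorouridine plus compound; after 16 hr at 37 °C/5% CO2, ONE-Glo was added and luciferase measured 30 min later.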
Rab9 prom act: qHTS Assay for Rab9 Promoter Activators. Huh7 Rab9 promoter-luciferase reporter, luminescence, 24 h. Potency, µM (top dose mostly 9.22 µM), for inactives: top-dose activation, negative = inhibition, hits mostly activators. 2.8% of 320,000 active. AID 485297, 2010; also: % of control where 0% means no effect; nearly all actives have a fitted effect of over 60% in size
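Using Huh7 cells stably transfected with Rab9 promoter–luciferase, compounds were incubated 24 h at 37 °C, 5% CO2; luciferase luminescence was read 10 min after reagent addition.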
The depositor's hits bear a star; [ ] = another dose, or the depositor's remark. Most compounds without a hit are left out; they make up all but 9.2% or so of the library. Calls follow the shape of the dose curve; as a rule, active = well fitted curve in the direction sought with a large enough effect; inconclusive = small, poorly fitted or top-dose-only effect, or another doubt; inactive = no such curve, though single readings can be large; an effect the other way counts as inactive or inconclusive. Potency is read from the fitted curve at half-maximal effect.

Results for COc1cc(OC)cc(C(=O)Nc2ccc3nc4n(c(=O)c3c2)CCCC4)c1 ?
FLuc modulator: inconclusive; NPC1 promoter act: 2.82µM*; ELG1 genotox: inconclusive; ELG1 repair inh: inconclusive; Rab9 prom act: inconclusive

What do the screens show for `COC(=O)Nc1nnc(-c2ccccc2Cl)s1`?
SMN2 splice enh: inconclusive; FLuc modulator: 10.7µM*; NPC1 promoter act: inconclusive; ELG1 genotox: 23.1µM*; ELG1 repair inh: inconclusive; Rab9 prom act: 29.5%

How did CC(=O)Nc1ccc(S(=O)(=O)N2CCN(CC(O)COc3ccc4ccccc4c3)CC2)cc1 (stereo not given) do in these assays?
FLuc modulator: 1.8%; NPC1 promoter act: -2.2%; ELG1 genotox: -6.3%; ELG1 repair inh: -20.1%; Rab9 prom act: -5.6%

Results for COc1ccc(S(=O)(=O)N2CCOCC2)cc1NC(=O)CSc1nnc2c(n1)[nH]c1ccccc12 ?
FLuc modulator: inconclusive; NPC1 promoter act: 2.6%; ELG1 genotox: -7.1%; ELG1 repair inh: 23.1µM*; Rab9 prom act: -2.8%

Results for COc1ccc(N2CC(NC(=O)C3CCCC3)CC2=O)cc1OC (stereo not given) ?
FLuc modulator: -2.9%

Results for N#Cc1nc(-c2ccc(F)cc2)oc1NCc1ccco1 ?
FLuc modulator: inconclusive; NPC1 promoter act: 11.7%; ELG1 genotox: 5.4%; ELG1 repair inh: inconclusive; Rab9 prom act: 14.6%

What do the screens show for `Cc1ccc(CSC2=Nc3ccccc3C3=NC(CC(=O)NC4CCCCC4)C(=O)N23)cc1` (stereo not given)?
FLuc modulator: 2.4%

Results for O=C(Nc1ccc(CN2CCS(=O)(=O)CC2)cc1)c1ccc(Cl)cc1 ?
FLuc modulator: inconclusive; NPC1 promoter act: 1.9%; ELG1 genotox: -1.7%; ELG1 repair inh: 10.3µM*; Rab9 prom act: 0.2%

What do the screens show for `CCCC(=O)N1CCN(c2nc3ccccc3s2)CC1`?
FLuc modulator: 7.57µM*; NPC1 promoter act: 1.41µM*; ELG1 genotox: inconclusive; ELG1 repair inh: inconclusive; Rab9 prom act: 1.12µM*

Results for COc1ccc(C2C=C(c3ccc(C)cc3)Nc3c(C(=O)Nc4ccccc4)cnn32)cc1 (stereo not given) ?
FLuc modulator: -3.7%

How did Cc1c(C(=S)Nc2ccccc2)cnn1-c1ccccc1 do in these assays?
SMN2 splice enh: 5.3%; FLuc modulator: 15.1µM*; NPC1 promoter act: inconclusive; ELG1 genotox: 0.8%; ELG1 repair inh: 21.5%; Rab9 prom act: inconclusive

Results for Cc1ccccc1OCC(=O)Nc1cccc(S(=O)(=O)NC2=NCCC2)c1 ?
FLuc modulator: 2.13µM*; NPC1 promoter act: 12.6%; ELG1 genotox: 8.6%; ELG1 repair inh: inconclusive; Rab9 prom act: 15.7%

Results for N#C/C(=C/c1ccc(N2CCOCC2)o1)C(=O)NC1CCCCC1 ?
FLuc modulator: 12µM*; NPC1 promoter act: 3.4%; ELG1 genotox: 3.3%; ELG1 repair inh: -4.1%; Rab9 prom act: 23.7%

What do the screens show for `COc1ccc(/C=C\c2nc(=O)c3ccccc3o2)cc1`?
FLuc modulator: 3.79µM*; NPC1 promoter act: inconclusive; ELG1 genotox: inconclusive; ELG1 repair inh: inconclusive; Rab9 prom act: inconclusive

Results for Cc1c(OCc2nn[nH]n2)ccc2c3c(c(=O)oc12)CCCC3 ?
SMN2 splice enh: 6.4%; FLuc modulator: 21.3µM*; NPC1 promoter act: -4.2%; ELG1 genotox: -2.6%; ELG1 repair inh: -9.3%; Rab9 prom act: -9.6%

How did CC(=O)Nc1ccc(SCC(=O)c2cc(C)n(CC(F)(F)F)c2C)cc1 do in these assays?
SMN2 splice enh: -4.6%; FLuc modulator: -17.5%; NPC1 promoter act: 3.16µM*; ELG1 genotox: inconclusive; ELG1 repair inh: inconclusive; Rab9 prom act: 2.82µM*

How did Cc1ccccc1Nc1nc(N2CCOCC2)nc(N2CCOCC2)n1 do in these assays?
FLuc modulator: 1.1%; NPC1 promoter act: 1.4%; ELG1 genotox: -0.4%; ELG1 repair inh: inconclusive; Rab9 prom act: -3.7%

How did Cc1cc(C(=O)CSc2nc(N)cc(N)n2)c(C)n1CC1CCCO1 (stereo not given) do in these assays?
ELG1 genotox: -1.8%; ELG1 repair inh: 0.0%

Results for COc1ccc2oc(C(=O)Nc3nccs3)c(C)c2c1 ?
FLuc modulator: 0.536µM*; NPC1 promoter act: 1.12µM*; ELG1 genotox: 0.517µM*; ELG1 repair inh: inconclusive; Rab9 prom act: 1.12µM*

How did O=C(CCC(=O)c1cccs1)Nc1ncccc1O do in these assays?
FLuc modulator: 1.1%; NPC1 promoter act: 2.8%; ELG1 genotox: 2.2%; ELG1 repair inh: 24.7%; Rab9 prom act: -2.8%

What do the screens show for `CCc1cnc2c(c1SCC(=O)Nc1ccc(Cl)cc1)c(=O)n(C)c(=O)n2C`?
FLuc modulator: -5.5%

What do the screens show for `O=C(NC(=S)NC1CCCCCC1)c1cncc(Br)c1`?
SMN2 splice enh: 15.8µM*; FLuc modulator: inconclusive; NPC1 promoter act: inconclusive; ELG1 genotox: inconclusive; ELG1 repair inh: inconclusive; Rab9 prom act: 19.6%

How did CC(=O)Nc1ccc(NC(=O)CSc2nccn2Cc2ccc3c(c2)OCO3)cc1 do in these assays?
FLuc modulator: -7.6%

What do the screens show for `CCOC(=O)C1=C(C)NC(C)=C(C(=O)OCC)C1C(=O)OCC(N)=O`?
SMN2 splice enh: 13.1%; FLuc modulator: -1.7%; NPC1 promoter act: -0.6%; ELG1 genotox: 4.9%; ELG1 repair inh: 0.3%; Rab9 prom act: -2.3%

How did CCCCNC(=O)Nc1ccccn1 do in these assays?
SMN2 splice enh: 5.01µM*; FLuc modulator: -2.5%; NPC1 promoter act: 0.0%; ELG1 genotox: 0.2%; ELG1 repair inh: 10.9%; Rab9 prom act: -0.6%

How did COc1ccc(NC(=S)Nc2ccc(S(N)(=O)=O)cc2)c(OC)c1 do in these assays?
FLuc modulator: -1.2%; NPC1 promoter act: 0.1%; ELG1 genotox: 0.1%; ELG1 repair inh: -3.2%; Rab9 prom act: -4.8%
